Data reported in PubChem BioAssay.
Calls of active or inactive are those of the source.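 The calls were made as follows, unless noted: active = inhibition of the reporter signal at or above 50%; inactive = inhibition below 50%.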

What was measured:
[1] = inhibitors of TNFa-induced NFkB p65 translocation, primary screen, imaging, HUVEC, MLSMR starter and 10KST1 sets (AID 438;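 active = inhibition above 20% together with a positive visual image hit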;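 also: compound added about 3h40 before a 20 min TNFalpha stimulation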;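 as to inhibition: signal is the nuclear over cytoplasmic p65 intensity ratio per well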); settings: HUVEC TNFa-induced p65 nuclear translocation; cell count: measured here: nuclei count (cytotoxicity indicator), at 2.08 µM; inhibition: at 2 µM, stronger effect = higher value, 0% TNFa-plus-vehicle, 100% no-TNFa wells
[2] = inhibitors of mutant huntingtin aggregation, primary screen, imaging, exon1htt(103Q)mCFP cells, high-content imaging (AID 483;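 active = visual image review flags a hit and inhibition of aggregation exceeds 20%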;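 also: compound exposure lasted 3 days before fixation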;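 as to nuclei count: percent of the per-plate median nuclei count of sample wells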); settings: exon1htt(103Q)mCFP cell line, aggregate imaging, at 2 µM; inhibition of aggregation: stronger effect = higher value; nuclei count: measured here: cell count, toxicity
[3] = inhibitors of E-selectin induction by TNFa, primary screen, imaging, HUVEC, immunofluorescence, MLSMR starter and 10KST1 sets (AID 487;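 active = visually confirmed hit in the image check and inhibition above 20%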;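 as to inhibition: signal is fraction of cell area covered by stained E-selectin grains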;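 as to nuclei count: 100% = median nuclei count of all wells on the same plate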); settings: HUVEC TNFalpha-induced E-selectin immunofluorescence imaging, at 2 µM; inhibition: stronger effect = higher value; nuclei count: measured here: cell number, toxicity
[4] = target: Voltage-gated potassium channel subunit beta-2 (Rattus norvegicus) (UniProt P62483); assay: KvBeta enzyme negative modulators, primary screen, biochemical, NADPH fluorescence (AID 622;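 active = fluorescence slope higher than the sample average by over 3 SD, cut at about -0.22 in these data, passing the limit was not always enough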;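 also: slope of raw intensity against log time taken from 70 to 1610 s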); settings: recombinant KvBeta, 4-cyanobenzaldehyde reduction, at 10 µM, stronger effect = higher value
Voltage-gated potassium channel subunit beta-2 (Rattus norvegicus), sequence (P62483 whole entry, looked up): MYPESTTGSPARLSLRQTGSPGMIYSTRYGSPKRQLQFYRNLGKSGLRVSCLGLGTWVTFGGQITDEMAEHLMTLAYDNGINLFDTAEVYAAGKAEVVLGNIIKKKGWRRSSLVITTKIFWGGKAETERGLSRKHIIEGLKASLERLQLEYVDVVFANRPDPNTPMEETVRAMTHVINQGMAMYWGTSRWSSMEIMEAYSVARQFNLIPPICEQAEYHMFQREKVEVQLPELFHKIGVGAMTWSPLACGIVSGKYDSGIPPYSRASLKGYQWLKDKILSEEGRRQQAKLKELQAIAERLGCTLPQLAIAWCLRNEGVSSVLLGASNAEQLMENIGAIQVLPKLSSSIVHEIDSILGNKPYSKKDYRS

[5] = target: Voltage-gated potassium channel subunit beta-2 (Rattus norvegicus) (UniProt P62483); assay: KvBeta positive modulators, primary screen, biochemical, NADPH fluorescence (AID 623;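 active = NADPH fluorescence slope more negative than the mean of all samples by about 3 SD, 99.7% confidence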;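 also: fluorescence intensity change per second fitted from 20 to 320 s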); settings: Recombinant KvBeta, NADPH fluorescence decrease slope, 10 min; at 10 µM; stronger effect = lower value
[6] = target: Alpha-2C adrenergic receptor (Homo sapiens) (UniProt P18825); assay: modulators of alpha2C/GIRK thallium flux, primary screen, cell-based, HEK293 alpha2C/GIRK1/2 (AID 624;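 active = fluorescence slope after compound addition differing from the mean of all screened samples at 99.7% confidence, in either direction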;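 also: slope of fluorescence ratio to pre-addition baseline per second over 15 to 24 s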); settings: thallium flux BTC fluorescence, at 10 µM, actives lie on both sides
Alpha-2C adrenergic receptor (Homo sapiens), sequence (P18825 whole entry, looked up): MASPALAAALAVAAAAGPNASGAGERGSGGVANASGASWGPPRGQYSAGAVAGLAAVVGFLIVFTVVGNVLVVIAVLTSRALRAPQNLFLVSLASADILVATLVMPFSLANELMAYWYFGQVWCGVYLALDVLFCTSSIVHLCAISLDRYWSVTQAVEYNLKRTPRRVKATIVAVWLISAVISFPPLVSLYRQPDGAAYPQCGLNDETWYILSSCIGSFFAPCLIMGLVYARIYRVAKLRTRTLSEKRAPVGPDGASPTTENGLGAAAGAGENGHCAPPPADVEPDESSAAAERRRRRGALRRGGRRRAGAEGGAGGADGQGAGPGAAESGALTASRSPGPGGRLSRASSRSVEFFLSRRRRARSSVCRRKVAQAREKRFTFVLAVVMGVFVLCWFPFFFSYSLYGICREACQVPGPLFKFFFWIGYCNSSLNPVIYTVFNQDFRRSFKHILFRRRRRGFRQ

[7] = inhibitors of Sendai virus-induced IRF3 signaling, primary screen, TLR/RLR signaling modifier project, cell-based, Sendai virus stimulus, luciferase, 10K MLSCN set (AID 602276;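 active = inhibition at or above 50% at 10 µM; inactive = inhibition below 50%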;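 also: firefly luciferase from ISG56 promoter only with Renilla not read in this screen; 0% = Sendai virus plus DMSO and 100% = medium plus DMSO without virus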); settings: HEK293 RL24 IRF3 luciferase reporter, at 10 µM, stronger effect = higher value
[8] = inhibitors of poly I:C-induced TLR3 signaling, primary screen, cell-based, poly I:C stimulus, luciferase, 10K MLSCN set (AID 602277); settings: HEK293-TLR3 RL24 IRF3 luciferase reporter, at 10 µM, stronger effect = higher value

SMILES | cell count [1] | inhibition [1] | inhibition of aggregation [2] | nuclei count [2] | inhibition [3] | nuclei count [3] | fluorescence slope [4] | NADPH fluorescence slope [5] | slope [6] | inhibition [7] | inhibition [8]
c1ccc2oc(SCc3cn4ccccc4n3)nc2c1 | 612 | 12.6% (inactive) | 16.1% (inactive) | 99.8% | -30.4% (inactive) | 132% | -0.506 (inactive) | -4.1e-05 (inactive) | 0.00508 (inactive) | -46.4% (inactive) | -151% (inactive)
CCOc1ccc(C2CC(c3cccc(OC)c3)Nc3nc(N)nn32)cc1 (centres undefined) | 562 | 5.4% (inactive) | 15.4% (inactive) | 100% | 36.3% (inactive) | 97.4% | -0.619 (inactive) | 7.9e-07 (inactive) | 0.00629 (inactive) | -7.71% (inactive) | -1.03% (inactive)
Cc1c(C(=O)N2CCOCC2)oc2ccc(S(=O)(=O)N3CCCC3)cc12 | 729 | -14.1% (inactive) | 4.5% (inactive) | 106% | -31.7% (inactive) | 105% | -0.518 (inactive) | -7.1e-05 (inactive) | 0.00624 (inactive) | -1.69% (inactive) | 2.47% (inactive)
CCCN1C2CCCC1CC(NC(=O)Nc1cccc(C(C)=O)c1)C2 (centres undefined) | 418 | -10.3% (inactive) | -17% (inactive) | 97% | -138% (inactive) | 180% | -0.637 (inactive) | 1.7e-05 (inactive) | 0.00567 (inactive) | 23.1% (inactive) | 37.8% (inactive)
CCOc1ccc2nc(NC(=O)CSc3nnnn3C3CCCCC3)sc2c1 | 401 | 1.7% (inactive) | -8% (inactive) | 108% | -74.4% (inactive) | 92.8% | -0.393 (inactive) | -3.7e-05 (inactive) | 0.00315 (inactive) | -4.95% (inactive) | -46.7% (inactive)
O=C(CN1c2cccc3cccc(c23)S1(=O)=O)N1CCOCC1 | 253 | -5.5% (inactive) | 16% (inactive) | 83% | -59.8% (inactive) | 101% | -0.189 (inactive) | -1.8e-05 (inactive) | 0.00514 (inactive) | 17% (inactive) | 13.6% (inactive)
Cc1nc2c(C(=O)O)cnn2c(C)c1Cc1ccccc1F | 606 | -12.2% (inactive) | 11.2% (inactive) | 77.3% | -44.9% (inactive) | 105% | -0.406 (inactive) | 4.6e-06 (inactive) | 0.00393 (inactive) | -2.88% (inactive) | -3.96% (inactive)
COc1ccc(C(C(=O)NC2CCCCC2)N2CCC3(CC2)OCCO3)cc1 (centres undefined) | 953 | 1.8% (inactive) | -42.7% (inactive) | 132% | -18.3% (inactive) | 135% | -0.525 (inactive) | -6.1e-05 (inactive) | 0.00579 (inactive) | 31.2% (inactive) | 89.5% (active)
CCOc1ccc(N2CC(C(=O)Nc3cccc(C)c3C)CC2=O)cc1 (centres undefined) | 694 | 0.6% (inactive) | 12.5% (inactive) | 85.4% | -61.5% (inactive) | 114% | -0.608 (inactive) | -1.8e-05 (inactive) | 0.00361 (inactive) | 8.36% (inactive) | 8.88% (inactive)
COc1ccccc1NC1=NC(c2ccc(Cl)cc2)N=C(N)N1 (centres undefined) | 395 | 5.2% (inactive) | -17.1% (inactive) | 35.1% | -308% (inactive) | 124% | -0.299 (inactive) | -4.5e-05 (inactive) | 0.0046 (inactive) | 29.3% (inactive) | 49.9% (inactive)
Cc1ccc(NC(=O)CSc2nnc(-c3cnccn3)n2Cc2ccco2)cc1C | 228 | -3.5% (inactive) | 4.6% (inactive) | 76.2% | 35.1% (inactive) | 65.4% | -0.418 (inactive) | 3.1e-05 (inactive) | 0.00338 (inactive) | 6.92% (inactive) | 17.3% (inactive)
Cc1sc2nc(CN3CCN(S(=O)(=O)c4cccc5nonc45)CC3)[nH]c(=O)c2c1C | 661 | -16.4% (inactive) | 11.8% (inactive) | 60.7% | -55.1% (inactive) | 116% | -0.411 (inactive) | -5.6e-05 (inactive) | 0.00421 (inactive) | 3.59% (inactive) | 1.1% (inactive)
Cc1nc2c(-c3ccc(F)cc3)c(C)nn2c(C)c1CCC(=O)NC(C)CCc1ccco1 (centres undefined) | 791 | 0.6% (inactive) | -37.7% (inactive) | 99.5% | -23.2% (inactive) | 110% | -0.568 (inactive) | -3.3e-05 (inactive) | 0.00479 (inactive) | 4.5% (inactive) | 26.9% (inactive)
C=CCn1c(SCC2=C(C(=O)OCC)C(C)NC(=O)N2)nnc1C1CCCCC1 (centres undefined) | 468 | 6% (inactive) | 4.5% (inactive) | 113% | -85.9% (inactive) | 121% | -0.469 (inactive) | 5.7e-05 (inactive) | 0.00672 (inactive) | 14.6% (inactive) | 27.1% (inactive)
